SMARCA2 activ – activators of SMARCA2 function. MG213 cells, MMTV-luciferase reporter, dexamethasone, overnight. activation, % at 9.1 µM. AID 652017. 370,000 tested, 1% active; in the data active = activation above about 7.8%;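 also: 0% = vehicle wells and 100% = reference activator wells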
NR2F2 inh – NR2F2 (human) inhibition, primary screen. P24468. HEK293T NGFI-A luciferase reporter, luminescence. inhibition, % at 8.6 µM. 370,000 tested, 0.7% active. AID 686940;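 active = inhibition above a per-plate cutoff, mean inhibition of test wells between control levels plus 3 SD, cut at about 38% in these data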;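 also: cells cotransfected with COUP-TFII expression vector driving the NGFI-A reporter; 0% = median of COUP-TF2 test wells and 100% = reporter-only cells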
H9c2 protect – myocardial damage modulation in H9c2 cells | 360,000 tested, 0.63% active | H9c2 cardiomyocytes, H2O2 injury protection, ATPLite, 2 h | protection from H2O2 cell death, % at 20 µM;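 active = compounds giving at least 50% protection of heart cells from peroxide-induced death in the single-dose screen, raw or plate-pattern-corrected value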;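 also: 0% = DMSO wells with peroxide and 100% = DMSO wells without peroxide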
GalR3 antag – human GalR3 antagonism | O60755 | HEK293 GalR3-CNG cAMP membrane potential fluorescence; galR3 body fused to GalR1 C-terminus | inhibition, % at 3 µM | 360,000 tested, 0.44% active | AID 651719;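 active = inhibition above the screen-wide average plus 3 SD, cut at about 13% in these data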;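 also: forskolin and galanin both at EC90 stimulate the cells; cAMP rise reported by CNG channel membrane potential dye signal; 0% = forskolin plus galanin with DMSO and 100% = forskolin alone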
Target sequence (O60755 1-299 limits assumed): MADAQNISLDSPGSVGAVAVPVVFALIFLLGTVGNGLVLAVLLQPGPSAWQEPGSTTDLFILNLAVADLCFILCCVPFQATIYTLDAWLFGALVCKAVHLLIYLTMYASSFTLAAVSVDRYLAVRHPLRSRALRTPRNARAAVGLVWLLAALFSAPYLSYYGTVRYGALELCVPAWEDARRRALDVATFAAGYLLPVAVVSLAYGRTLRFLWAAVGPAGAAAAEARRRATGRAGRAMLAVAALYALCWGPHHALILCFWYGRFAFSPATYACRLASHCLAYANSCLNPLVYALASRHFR
FXN GAA850 act – activators of GAA850 frataxin (FXN) promoter. HEK293 lucGAA850 FXN promoter luciferase reporter, 24 h; percent of 10 µM SAHA response. activation, % at 6 µM. 360,000 tested, 0.56% active. AID 540364;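 active = activation above the average of all compounds screened plus 3 SD, cutoff fixed separately per campaign, cut at about 7.5% in these data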;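 also: 0% = DMSO wells and 100% = 10 µM SAHA wells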
Gli-Sufu antag – blocks Gli-Sufu signaling in a luciferase reporter | inhibition, % at 5 µM | AID 588413 | Sufu-KO-LIGHT fibroblasts, Gli luciferase reporter luminescence | 340,000 tested, 0.74% active;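 active = inhibition above about 55%, limit read from the data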;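 also: 0% = DMSO-treated cells and 100% = wells with medium but no cells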
Gli-Sufu confirm – confirmation of Gli-SUFU pathway antagonists; shares compounds with Gli-Sufu antag; Sufu-KO-LIGHT cells, Gli luciferase reporter, luminescence; inhibition, % at 5 µM; 2,500 tested, 40% active; AID 602428;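 active = mean inhibition at 5 µM reaching about 45%, limit read from the data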;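 also: plate controls were DMSO-treated cells for no effect and wells lacking cells for full effect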
Gli cytotox – cytotoxicity counter-screen for Gli-SUFU antagonists | Sufu-KO-LIGHT cells cytotoxicity, ATP luminescence | 2,500 tested, 32% active | cytotoxicity, % at 5 µM | shares compounds with Gli-Sufu antag | AID 651994;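 active = mean cytotoxicity at 5 µM above about 25%, limit read from the data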;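 also: cells exposed to compound overnight for roughly 16 to 18 hours; plate controls were DMSO wells with cells for no effect and medium without cells for full effect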
Wnt3a cs – inhibits Wnt3a reporter, counter-screen for Gli-SUFU antagonists; Wnt-LIGHT cells, Wnt3a-driven luciferase reporter, luminescence; inhibition, % at 6.25 µM; AID 651995; 2,500 tested, 20% active; shares compounds with Gli-Sufu antag;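 active = mean inhibition above about 25%, limit read from the data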
Active calls of the source: *; · = no result shown. This is a sample that favours compounds with a hit; in the whole collection about 3.4% have one here.

SMILES	SMARCA2 activ	NR2F2 inh	H9c2 protect	GalR3 antag	FXN GAA850 act	Gli-Sufu antag	Gli-Sufu confirm	Gli cytotox	Wnt3a cs
CCCCCCCOc1ccc(OC(=O)c2ccncc2)cc1	-2	1	-7	-9	2	74*	63*	20	10
COc1ccc(OC)c(CN2C(=O)CCCCC2(C)c2nnnn2C2CCCC2)c1 (centres undefined)	-3	7	·	·	·	·	·	·	·
OCCCNC(=S)Nc1ccc2nccnc2c1	-2	4	13	-4	1	-2	·	·	·
COc1ccc(Cn2c(NC(=O)c3ccccc3)nc(Cc3ccccc3)c2-c2ccccc2)c(OC)c1	-3	-6	·	·	·	·	·	·	·
O=c1[nH]c(/C=C2\C=Nc3ccccc32)c(O)n1Cc1ccccc1F	0	19	-10	-6	-1	56*	65*	27*	10
COc1ccc2ccccc2c1CN(C)Cc1ccccc1	1	-20	-1	-13	2	83*	18	14	-7
COc1ccc(CN2CC[C@H]3C=CC[C@@H](C(=O)NCCc4ccccc4)[C@H]3C2=O)cc1OC	1	-6	8	-4	2	-12	·	·	·
NC(N)=NN=C(c1ccc(F)cc1)c1ccc(C(F)(F)F)cc1	2	-67	-20	2	-2	57*	36	50*	-43
Cc1cc(NC(=O)C2CCN(S(=O)(=O)Cc3ccccc3)CC2)ccc1-n1cnnn1	-5	12	-1	-4	0	60*	28	12	-36
Cc1c(C(=O)N/N=C/c2ccc(Cl)cc2)[nH]c2ccc(Cl)cc12	-2	-31	-9	-1	1	50	55*	58*	-34
COc1cccc(NC(=S)/C(=C(\[O-])c2cc(C)n(-c3ccccc3F)c2C)[n+]2ccc(N(C)C)cc2)c1	-5	23	-22	-1	-5	60*	57*	33*	18
Cc1ccccc1CN1CCCCC(NC(=O)C2CCC2)C1=O (centres undefined)	-1	-5	·	·	·	·	·	·	·
CC(=O)Nc1ccc(N=Cc2c(O)c(C(=O)Nc3ccccc3)cc3ccccc23)cc1	-4	-12	·	-5	·	-9	·	·	·
COc1cc(OC)c(OC)cc1/C=C1\SC(N2CCCCC2)=NC1=O	0	-11	-11	-6	7	·	·	·	·
CC1(Cc2ccccc2Cl)C(=O)Nc2ccc(OC(F)(F)F)cc21 (centres undefined)	-3	15	-15	-5	0	·	·	·	·
CCC(CO)Nc1cccc2c1S(=O)(=O)N(Cc1cn(Cc3cccc(C(F)(F)F)c3)nn1)Cc1ccccc1O2 (centres undefined)	2	4	·	·	·	·	·	·	·
CCOC(=O)[C@]12CCC=C1N(Cc1ccc3c(c1)OCO3)C(=O)[C@H](CC(=O)NCC13CC4CC(CC(C4)C1)C3)C2	-4	4	·	-8	·	·	·	·	·
COc1ncnc2c1ncn2CC1COC(C)(C)O1 (centres undefined)	-1	-8	-2	0	-1	4	·	·	·
CC(COc1ccc(C#N)c(F)c1)CN1CCC(C(O)(c2ccccc2)c2ccccc2)CC1 (centres undefined)	-3	1	·	·	·	·	·	·	·
COC(=O)c1ccccc1NC(=O)CSc1nc(C)cc(C)n1	-3	-4	8	-3	0	4	·	·	·
Cc1ccc(-n2c(C)cc(C3=NNC(=NC4CC4)SC3)c2C)cc1C	0	22	-29	5	-5	60*	67*	29*	71*
CCOc1ccc(NCC(=O)c2ccc(C)cc2)cc1	-3	10	-22	-6	2	61*	-5	21	-77
COc1ccccc1Nc1nc(-c2c(C)nc3ncccn23)cs1	-6	13	-11	-6	0	55*	68*	59*	28*
CCOC(=O)[C@]12CCCC=C1N(Cc1ccc(OC)cc1)C(=O)[C@@H]2CC(=O)NCCC(C)C	-3	8	·	·	·	·	·	·	·
Cc1ccc(N2CC(C)Cn3c2nc2c3c(=O)n(CC(=O)OCc3ccccc3)c(=O)n2C)cc1C (centres undefined)	-1	23	9	-3	-2	57*	38	17	-37
SMILES	SMARCA2 activ	NR2F2 inh	H9c2 protect	GalR3 antag	FXN GAA850 act	Gli-Sufu antag	Gli-Sufu confirm	Gli cytotox	Wnt3a cs
O=C(Nc1ccc(OC(F)(F)F)cc1)Nc1c(-c2ccc(F)cc2)nc2ncccn12	-3	-2	·	·	·	·	·	·	·
Cc1ccccc1CS(=O)(=O)Cc1ccc(C(=O)NCc2ccco2)o1	3	-1	3	1	1	51	12	5	-24
O=C(c1cc(F)ccc1F)N1CCC(Oc2cccnc2)CC1	0	2	·	·	·	·	·	·	·
C=CCNC(=O)c1cc2cc(Cl)ccc2nc1N	-4	-8	·	-4	·	·	·	·	·
O=S(=O)(NCc1cn2ccccc2n1)c1cc(F)ccc1F	2	1	6	-4	-1	62*	26	8	-14
Cc1c(Br)cnn1C(C)C(=O)N1CCN(c2ccc(F)cc2)CC1 (centres undefined)	-2	1	2	-1	2	3	·	·	·
Cc1ccccc1NC(=S)N(CCc1c(C)[nH]c2ccc(F)cc12)Cc1ccncc1	0	1	1	-3	-3	59*	18	26*	-28
Cc1cccc(NC(=O)CSc2nnc(-c3cnccn3)n2Cc2ccco2)c1	-3	8	5	-2	-2	1	·	·	·
CCCCNCCCOc1ccc(C)cc1Br	3	-10	-2	-10	0	67*	25	10	-21
COc1cc(C2C3=C(COC3=O)Oc3cc4c(cc32)OCO4)cc(OC)c1O (centres undefined)	2	-62	3	-1	0	50	67*	64*	12
CC1=C2NC(N)=[N+](Cc3ccccc3)CC2n2c(=O)n(-c3ccccc3)c(=O)n2C1 (centres undefined)	-2	-8	·	·	·	·	·	·	·
Clc1ccccc1-c1nn2c(-c3cc(-c4ccccc4)n[nH]3)nnc2s1	-2	11	·	·	·	·	·	·	·
COC(=O)[C@@H]1N=C(c2ccc(OC)cc2)O[C@]12C(=O)N(Cc1cn(-c3ccccc3)nn1)c1cccc(Cl)c12	-1	-4	·	·	·	·	·	·	·
C[N+]1=C(/C=C/Nc2ccccc2Cl)C(C)(C)c2ccccc21	-5	-4	-22	-9	1	56*	52*	39*	-8

Compound activity: PubChem, several laboratories
